Hits are enriched below; roughly 9.7% of the tested compounds scored in any of these assays.
M1 agonist: agonists of M1 muscarinic receptor. CHO-M1 cells, Fluo-4 calcium fluorescence, agonist mode; hits give high values. B-score at 10 µM. hit rate 3% among 64,000;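 active means fluorescence rise, raw or as B-score row- and column-corrected plate score, outside the 99.7% band of its plate's samples, either direction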
M1 antag: antagonists of rat M1 muscarinic receptor; CHO-M1 cells, Fluo-4 calcium, ACh EC80 antagonist mode; hits give low values; B-score at 10 µM; hit rate 3.4% among 64,000; AID 628;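 active means calcium fluorescence response, raw or row-and-column corrected B-score, differing from the plate sample mean either way at a set confidence level, mostly lower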
WNV protease inh: inhibitors of West Nile virus NS2B-NS3 protease. hit rate 0.18% among 65,000. z-score (no concentration beside the values). WNV NS2B-NS3 protease, fluorogenic substrate Ex360/Em465; hits give low values; in the data active means z-score below about -3
Target sequence (P06935 1371-1501 limits assumed): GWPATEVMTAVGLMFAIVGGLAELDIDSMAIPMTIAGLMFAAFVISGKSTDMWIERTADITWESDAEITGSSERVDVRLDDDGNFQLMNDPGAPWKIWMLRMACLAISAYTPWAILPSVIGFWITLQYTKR
Target sequence (P06935 1502-1679 limits assumed): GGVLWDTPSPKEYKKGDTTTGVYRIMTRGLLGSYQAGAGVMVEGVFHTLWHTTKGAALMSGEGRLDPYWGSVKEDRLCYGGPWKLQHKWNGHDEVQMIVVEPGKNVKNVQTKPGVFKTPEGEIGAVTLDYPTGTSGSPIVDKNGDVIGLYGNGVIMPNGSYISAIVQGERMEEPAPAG
Autofluor 339: intrinsic fluorescence of library compounds, ex339/em460 – biochemical, MLSMR library, data from DPM-DC assay, artefact control, profiling panel; compound autofluorescence, ex339/em460 nm, NADH buffer; hits give high values; 1 = no-compound wells, NADH background; hit rate 5.5% among 65,000; fluorescence fold increase at 10 µM;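 active means at 10 µM, mean starting fluorescence two-fold or more over control wells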;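 further: signal is the first read of a kinetic run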
BAP1 block: human BAP1 deubiquitinase inhibition | calls only at 20 µM | recombinant BAP1, Ub-AMC hydrolysis fluorescence kinetic; hits give low values | Q92560 | hit rate 0.48% among 72,000 | AID 436;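 active means activity remaining at or below 50% of control, provided the compound also passes the data quality filters; inactive means the rest, including low values that fail the filters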
A340 absorber: absorbance at 340 nm; fold change at 10 µM; AID 708; 65,000 tested, under 10 active; compound absorbance at 340 nm, fold over control;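 active means at 10 µM dose, initial 340 nm absorbance at least 2 fold that of control wells; inactive means change under 2 fold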;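 further: initial absorbance extrapolated from kinetic A340 decline of NADH oxidation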
Of the large screens only hits and unclear results are named; the others gave an inactive call.

Cc1cccc(C(=O)Nc2cccc(NC(=O)c3cccc(C)c3)c2)c1	none (no result: M1 agonist, M1 antag, WNV protease inh, Autofluor 339, A340 absorber)
Cc1ccc(N/C(=N\c2nc(C)cc(C)n2)NC(=O)c2ccccc2)c(C)c1	none (no result: M1 agonist, M1 antag, WNV protease inh, Autofluor 339, A340 absorber)
COC(=O)c1c(NC(=O)COc2cc(C)c(Cl)c(C)c2)sc2c1CCC(C)C2 (stereo not given)	none (no result: M1 agonist, M1 antag, WNV protease inh, Autofluor 339, A340 absorber)
CCOC(=O)CC1C(=O)NCCN1C(=O)c1cc2c(=O)n3ccccc3nc2s1 (stereo not given)	Autofluor 339 2.1 (not shown: BAP1 block)
N#Cc1nc(-c2ccccc2F)oc1NCCc1ccccn1	Autofluor 339 2.3 (no result: BAP1 block)
CC1(C)CC(=O)C2=C(C1)N(CCN1CCOCC1)C1=C(C(=O)CC(C)(C)C1)C2c1cccc(Cl)c1	Autofluor 339 4.3 (not shown: BAP1 block)
COc1ccc(OC)c(-c2cc(C(=O)Nc3cc(C)n(Cc4ccc(Cl)cc4)n3)no2)c1	Autofluor 339 3.8 (not shown: BAP1 block)
COc1ccc(C2C(C(=O)N3CCCCC3)c3ccccc3C(=O)N2C)cc1 (stereo not given)	none (no result: BAP1 block)
COC(=O)c1ccc(CSc2ncnc3c2sc2nc(N4CCOCC4)c4c(c23)CCCC4)o1	Autofluor 339 2.11 (not shown: BAP1 block)
N#Cc1cc2c(=O)n3ccccc3nc2n(Cc2cccnc2)c1=O	Autofluor 339 3.8 (not shown: BAP1 block)
CN(C)c1ccc(C2SCCN2C(=O)c2cc3ccccc3oc2=O)cc1 (stereo not given)	none (no result: M1 agonist, M1 antag, WNV protease inh, Autofluor 339, A340 absorber)
CC(=O)n1ccc2ccccc21	none (no result: M1 agonist, M1 antag, WNV protease inh, Autofluor 339, A340 absorber)
COc1ccc(O)c(C(=O)c2cc(C#N)c(=O)n(CCN3CCOCC3)c2)c1	none
CCN(CC)CCCN(Cc1cc2cc3c(cc2[nH]c1=O)OCCO3)C(=O)Nc1ccccc1	Autofluor 339 3
CCOC(=O)C1=CN(C)C=C(C(=O)OCC)C1c1ccsc1	M1 antag 2.2, Autofluor 339 4.8 (not shown: BAP1 block)
Cc1nn(-c2ccc(F)cc2F)c2c1-c1nc(N3CCCC3)ncc1CC2	Autofluor 339 5.1 (not shown: BAP1 block)
Cc1cc(NC(=O)c2cccc(C(=O)Nc3cc(C)on3)n2)no1	none
c1coc(-c2nc(-c3ccco3)c(-c3ccco3)nc2-c2ccco2)c1	Autofluor 339 2.2 (no result: M1 agonist, M1 antag, BAP1 block)
N#CC(C(=O)NC1CC1)c1nc2ccccc2nc1N1CCCC1 (stereo not given)	none
Nc1nonc1C(=O)NCCNCc1cc(Br)ccc1OCc1ccccc1F	M1 agonist 2.8
O=C(CCn1c(=O)c2sccc2n(Cc2cc(=O)n3ccccc3n2)c1=O)NCc1ccco1	Autofluor 339 2.2
CCOC(=O)c1c(NC(=O)c2noc3c2CCCC3)sc2c1CCCC2	none
CC(=O)OCn1nnc2ccccc2c1=O	none
CC(C)Cn1c(N)c(C(=O)NCC2CCCO2)c2nc3ccccc3nc21 (stereo not given)	Autofluor 339 2.1
O=C(Oc1ccc(-c2nnco2)cc1)N1CCCCC1	none
Cn1c(=N)c(S(=O)(=O)c2ccc(Cl)cc2)cc2c(=O)n3ccccc3nc21	none
O=C1NC(=O)c2cc(NC(=O)C3CCCCC3)ccc21	Autofluor 339 3.6 (no result: M1 antag)
CCc1cc(C(=O)OC)c(NC(=O)c2cc(Br)cs2)s1	Autofluor 339 2.2
C=CCN1C(=O)C2(c3ccccc31)C1CCCC=C1C(C#N)=C(N)C2(C#N)C#N (stereo not given)	none
COC(=O)CC1C(=O)NCCN1C(=O)CSc1nnc(Nc2ccc(OC)cc2)s1 (stereo not given)	none
CC(C)Cc1nc(N2CCN(C(=O)c3ccco3)CC2)c(C#N)c2c1CCC2	none
CCOc1ccc2nc(NC(=O)C3CCN(c4cnccn4)CC3)sc2c1	Autofluor 339 2.6
O=C(NCc1ccco1)c1c[nH]c2ccc(S(=O)(=O)N3CCOCC3)cc2c1=O	Autofluor 339 2.1
CCCCc1cc(=O)oc2cc(OCc3nn[nH]n3)c(Cl)cc12	Autofluor 339 2.5 (not shown: BAP1 block)
CCN(CC)c1ccc(-c2nn3c(-c4n[nH]c5c4CCC5)nnc3s2)cc1	Autofluor 339 2.9 (not shown: BAP1 block)
COc1cc(SC)ccc1C(=O)Nc1ccc(S(=O)(=O)N2CCCC2)cc1	none
CCCC(c1nnnn1CC(=O)OCC)N(Cc1cc2ccc(C)cc2[nH]c1=O)C1CCCC1 (stereo not given)	none (no result: M1 agonist, M1 antag)
Oc1ccc(-c2nc3ccc4ccccc4c3c3c2CCCC3)cc1O	none (no result: M1 agonist, M1 antag, WNV protease inh, Autofluor 339, A340 absorber)
COC(=O)C(CC(C)C)NC(=O)CSc1nnc2c(n1)[nH]c1ccccc12 (stereo not given)	none (no result: M1 agonist, M1 antag, WNV protease inh, Autofluor 339, A340 absorber)
COc1ccc(Cl)cc1NC(=O)c1cc2n(n1)C(C(F)(F)F)CC(c1ccco1)N2 (stereo not given)	none (no result: M1 agonist, M1 antag, WNV protease inh, Autofluor 339, A340 absorber)
CCOC(=O)c1cn(CC)c2cc(N3CCOCC3)c(F)cc2c1=O	Autofluor 339 2.3
COc1cccc(C(=O)NCc2n[nH]c(=S)n2-c2ccc(Br)cc2)c1	none (no result: M1 agonist, M1 antag, WNV protease inh, Autofluor 339, A340 absorber)
COc1ccc2[nH]c(=O)c(C(c3nnnn3C3CCCCC3)N3CCN(C)CC3)cc2c1 (stereo not given)	Autofluor 339 4.5 (not shown: BAP1 block)
Brc1ccc(-c2cnc(-c3cccs3)o2)cc1	Autofluor 339 5 (not shown: BAP1 block)
CCN(CC)C(=O)CSc1ncnc2c(-c3cccs3)nsc12	Autofluor 339 2.6
N#CC(C(=O)NC1CCCCC1)c1nc2ccccc2nc1N1CCCCC1 (stereo not given)	M1 agonist 49
CCOC(=O)c1cnn2c1[nH]c(=O)c1ccccc12	Autofluor 339 2.3
CCCc1cc(C(=O)Nc2sc3c(c2C(=O)OCC)CCCC3)no1	Autofluor 339 2.1
CCOC(=O)c1sc(N)nc1C	none (no result: M1 agonist, M1 antag, WNV protease inh, Autofluor 339, A340 absorber)
CC(C)CCSc1nc2c(c(=O)[nH]c(=O)n2C)n1CCC(C)C	none (no result: M1 agonist, M1 antag, WNV protease inh, Autofluor 339, A340 absorber)
CCOC(=O)c1c(NC(=O)c2ccoc2C)sc2c1CCC2	Autofluor 339 2.2
COc1cccc(-c2cc(C(=O)Nc3cc(C)n(Cc4ccc(Cl)cc4)n3)no2)c1	none
CCN1CCN(CCCNC(=O)c2cn(CCOC)c(=O)c3c2c2ccccc2n3C)CC1	Autofluor 339 2.98 (not shown: BAP1 block)
COc1ccc(N2CCN(CCNC(=O)c3ccc(NC(=O)C4CCCO4)cc3)CC2)cc1 (stereo not given)	M1 agonist -2.8 (no result: BAP1 block)
CCOC(=O)N1CCC(NC(=O)C2CCN(c3ccc(N4CCOCC4)nn3)CC2)CC1	Autofluor 339 4.9 (not shown: BAP1 block)
O=C(NCCCN1CCOCC1)c1c(O)c2ccccc2[nH]c1=O	none
COc1cc2cc(C(c3nnnn3Cc3ccc(F)cc3)N3CCCCCC3)c(=O)[nH]c2cc1OC (stereo not given)	Autofluor 339 2.1 (not shown: BAP1 block)
O=C(CCn1c(=S)[nH]c2ccccc2c1=O)N1CCN(c2ccccn2)CC1	none
CCOC(=O)c1c(NC(=O)c2cc(=O)c3ccccc3o2)sc2c1CCC2	none (no result: M1 agonist, M1 antag, WNV protease inh, Autofluor 339, A340 absorber)
O=C(Cn1cc2c(n1)CCCCC2)Nc1ccc(F)cc1F	none
COc1ccc(S(=O)(=O)N(C)CC(=O)N2CCCCCC2)cc1OC	none
Cc1cc(C)c2nc(-c3ccccn3)cc(C(=O)NCc3ccco3)c2c1	Autofluor 339 3.6
N=c1c(S(=O)(=O)c2ccccc2)cc2c(=O)n3ccccc3nc2n1CC1CCCO1 (stereo not given)	Autofluor 339 3.1
CC(=O)N1CCC2(CC1)CC(=O)c1cc(OCC(=O)NCc3ccc(C)cc3)ccc1O2	Autofluor 339 3.5
